# Measured values from PubChem BioAssay (EPA / NIEHS).
# Active and inactive are the calls of the source. Rule for the calls: active = hit-call score of the fitted dose curve at least 0.9, where 1 is the maximum; inactive = score below 0.9.
# Biological target: Transcriptional activator Myb (Homo sapiens) (UniProt P10242)
# Experiment: ATG_Myb_CIS: Attagene CIS-FACTORIAL HepG2 Assay for human Myeloblastosis (Myb) Proto-Oncogene Transcription Factor (AID 2282986)
# Details: HepG2 Attagene CIS-FACTORIAL Myb reporter transcription; actives raise or lower the signal
# In short: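 In this HepG2 transient-transfection format, cis-regulated reporter mRNA is quantified 24 h post-dosing by RT-PCR with capillary electrophoresis, fitted bidirectionally to DMSO baseline.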
# Transcriptional activator Myb (Homo sapiens), sequence (P10242 whole entry, looked up): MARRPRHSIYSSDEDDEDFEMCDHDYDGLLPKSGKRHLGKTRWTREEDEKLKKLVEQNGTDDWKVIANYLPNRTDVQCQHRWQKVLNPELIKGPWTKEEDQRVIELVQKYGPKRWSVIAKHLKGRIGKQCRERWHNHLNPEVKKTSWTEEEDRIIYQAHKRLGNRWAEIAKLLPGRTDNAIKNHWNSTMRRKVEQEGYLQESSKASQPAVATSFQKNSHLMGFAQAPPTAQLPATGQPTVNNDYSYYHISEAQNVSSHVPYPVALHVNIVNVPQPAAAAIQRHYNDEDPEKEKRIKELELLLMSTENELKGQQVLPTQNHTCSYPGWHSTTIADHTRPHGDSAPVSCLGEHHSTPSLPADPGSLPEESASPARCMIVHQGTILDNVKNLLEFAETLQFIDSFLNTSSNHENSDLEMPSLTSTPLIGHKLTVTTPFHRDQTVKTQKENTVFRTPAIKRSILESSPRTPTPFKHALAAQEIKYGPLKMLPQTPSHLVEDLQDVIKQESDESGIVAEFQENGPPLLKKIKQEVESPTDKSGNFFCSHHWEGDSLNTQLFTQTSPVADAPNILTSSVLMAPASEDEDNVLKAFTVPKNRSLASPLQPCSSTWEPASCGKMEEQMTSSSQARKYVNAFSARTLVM
SMILES,outcome,AC50
C=CC(=O)OCCCCOC(=O)C=C,inactive,–
c1ccc2c(c1)CCCC2,inactive,–
CCOC(=O)C1OC1(C)c1ccccc1 (stereo not given),inactive,–
[Cl][Sb]([Cl])[Cl],inactive,–
COc1ncc(F)c2nc(S(=O)(=O)Nc3c(F)cccc3F)nn12,inactive,–
CC(C)[C@@H](C(=O)O[C@@H](C#N)c1cccc(Oc2ccccc2)c1)c1ccc(Cl)cc1,inactive,–
C[C@]12CC[C@H]3[C@@H](CC[C@@]45O[C@@H]4C(O)=C(C#N)C[C@]35C)[C@@H]1CC[C@@H]2O,inactive,–
O=[N+]([O-])c1cc([N+](=O)[O-])c2ccccc2c1,inactive,–
O=C(O)C(Br)Br,inactive,–
C=CC(=O)OCCO,inactive,–
CCCCCCCCCCCCCCCC[N+](C)(C)C,–,24.5 µM (active)

# Biological target: Nuclear respiratory factor 1 (Homo sapiens) (UniProt Q16656)
# Experiment: ATG_NRF1_CIS: Attagene CIS-FACTORIAL HepG2 Assay for human Nuclear Respiratory Factor 1 (NRF1) Orphan Gene (AID 2282987)
# Details: HepG2 NRF1 cis-element reporter, Attagene multiplex; actives raise or lower the signal
# In short: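 Using DMSO as baseline, gain- or loss-of-signal was fitted for reporter mRNA levels in HepG2 cells transiently transfected with cis-regulated reporter units. Samples were taken 24 h after dosing and read by RT-PCR with capillary electrophoresis.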
# Nuclear respiratory factor 1 (Homo sapiens), sequence (Q16656 whole entry, looked up): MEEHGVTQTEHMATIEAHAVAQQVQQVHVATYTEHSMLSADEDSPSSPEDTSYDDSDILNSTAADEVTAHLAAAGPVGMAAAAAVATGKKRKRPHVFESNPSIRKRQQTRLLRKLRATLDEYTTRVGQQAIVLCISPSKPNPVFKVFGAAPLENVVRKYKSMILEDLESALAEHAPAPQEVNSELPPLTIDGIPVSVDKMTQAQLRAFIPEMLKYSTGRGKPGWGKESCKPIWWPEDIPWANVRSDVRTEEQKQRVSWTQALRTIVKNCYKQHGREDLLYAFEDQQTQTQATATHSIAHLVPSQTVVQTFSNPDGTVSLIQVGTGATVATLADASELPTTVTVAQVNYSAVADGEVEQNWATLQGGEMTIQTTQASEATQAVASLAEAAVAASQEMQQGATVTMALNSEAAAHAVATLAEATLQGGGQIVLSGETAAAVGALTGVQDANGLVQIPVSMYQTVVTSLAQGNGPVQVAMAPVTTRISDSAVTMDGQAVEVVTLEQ
SMILES,outcome,AC50
CCCCCCCCCCCC#N,inactive,–
O=C(NC(=O)c1c(F)cccc1F)Nc1ccc(Oc2ccc(C(F)(F)F)cc2Cl)cc1F,inactive,–
CC1CCCC1.[C-]#[O+].[C-]#[O+].[C-]#[O+].[Mn],inactive,–
CCCCNP(N)(N)=S,inactive,–
CC(=O)C=Cc1ccccc1,inactive,–
CCC(=O)c1ccc(Cl)cc1,inactive,–
Nc1ccccc1C(=O)Oc1ccc2ccccc2c1,–,139 µM (active)
C=CC(=O)OC,inactive,–
CC(C)CCCCCCCOC(=O)c1ccccc1C(=O)OCCCCCCCC(C)C,inactive,–
N#CCNCC#N,inactive,–
CN(C)N,inactive,–
CN1C[C@H](C(=O)N[C@]2(C)O[C@@]3(O)[C@@H]4CCCN4C(=O)[C@H](Cc4ccccc4)N3C2=O)C=C2c3cccc4[nH]cc(c34)C[C@H]21,inactive,–
O=[N+]([O-])C=Cc1ccccc1,–,38.5 µM (active)
Nc1ccc(Cl)c(Cl)c1,inactive,–
CCCCOP(=O)(O)OCCCC,inactive,–
O=C(O)CCl,inactive,–
CC(O)CN(CC(C)O)CC(C)O (stereo not given),inactive,–
Nc1cc(Cl)cc(Cl)c1,inactive,–
O=[N+]([O-])c1ccc(Cl)cc1,inactive,–

SMILES,outcome,AC50
Cc1ccc(C)c2ccccc12,inactive,–
C=CCO,inactive,–
COC(=O)COc1ccc(Cl)cc1Cl,inactive,–
[CH3][Sn]([Cl])([Cl])[Cl],inactive,–
CC(=O)c1cc2c(cc1C)C(C)(C)C(C)CC2(C)C (stereo not given),inactive,–
Nc1ccc(-c2ccc(N)c(N)c2)cc1N,inactive,–
c1cc(OCC2CO2)ccc1Cc1ccc(OCC2CO2)cc1 (stereo not given),inactive,–
C=CC(=O)OCCCCOC(=O)C=C,inactive,–
c1ccc2c(c1)CCCC2,inactive,–
CCOC(=O)C1OC1(C)c1ccccc1 (stereo not given),inactive,–
[Cl][Sb]([Cl])[Cl],inactive,–
COc1ncc(F)c2nc(S(=O)(=O)Nc3c(F)cccc3F)nn12,inactive,–
CC(C)[C@@H](C(=O)O[C@@H](C#N)c1cccc(Oc2ccccc2)c1)c1ccc(Cl)cc1,inactive,–
C[C@]12CC[C@H]3[C@@H](CC[C@@]45O[C@@H]4C(O)=C(C#N)C[C@]35C)[C@@H]1CC[C@@H]2O,inactive,–
O=[N+]([O-])c1cc([N+](=O)[O-])c2ccccc2c1,inactive,–
O=C(O)C(Br)Br,inactive,–
C=CC(=O)OCCO,inactive,–
CCCCCCCCCCCCCCCC[N+](C)(C)C,–,26 µM (active)

# System: not listed separately
# Experiment: ATG_NFI_CIS: Attagene CIS-FACTORIAL HepG2 Assay for human Nuclear Factor I (NFI) (AID 2282989)
# Details: HepG2 cis-regulatory reporter, NFI response element transcription; actives raise or lower the signal
# In short: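 Transfected HepG2 liver cells, exposed 24 h, supplied total RNA for oligo(dT) reverse transcription and reporter-specific PCR. Labelled, HpaI-cut fragments were sized by capillary electrophoresis; DMSO set the baseline for bidirectional fitting.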
SMILES,AC50,outcome
CCCCCCCCCCCC#N,169 µM (active),–
O=C(NC(=O)c1c(F)cccc1F)Nc1ccc(Oc2ccc(C(F)(F)F)cc2Cl)cc1F,–,inactive
CC1CCCC1.[C-]#[O+].[C-]#[O+].[C-]#[O+].[Mn],–,inactive
CCCCNP(N)(N)=S,–,inactive
CC(=O)C=Cc1ccccc1,–,inactive
CCC(=O)c1ccc(Cl)cc1,–,inactive
Nc1ccccc1C(=O)Oc1ccc2ccccc2c1,85.4 µM (active),–
C=CC(=O)OC,–,inactive
CC(C)CCCCCCCOC(=O)c1ccccc1C(=O)OCCCCCCCC(C)C,–,inactive
N#CCNCC#N,–,inactive
CN(C)N,–,inactive
CN1C[C@H](C(=O)N[C@]2(C)O[C@@]3(O)[C@@H]4CCCN4C(=O)[C@H](Cc4ccccc4)N3C2=O)C=C2c3cccc4[nH]cc(c34)C[C@H]21,–,inactive
O=[N+]([O-])C=Cc1ccccc1,18.6 µM (active),–
Nc1ccc(Cl)c(Cl)c1,–,inactive
CCCCOP(=O)(O)OCCCC,–,inactive
O=C(O)CCl,–,inactive
CC(O)CN(CC(C)O)CC(C)O (stereo not given),–,inactive
Nc1cc(Cl)cc(Cl)c1,–,inactive
O=[N+]([O-])c1ccc(Cl)cc1,–,inactive

SMILES,AC50,outcome
Cc1ccc(C)c2ccccc12,–,inactive
C=CCO,–,inactive
COC(=O)COc1ccc(Cl)cc1Cl,–,inactive
[CH3][Sn]([Cl])([Cl])[Cl],–,inactive
CC(=O)c1cc2c(cc1C)C(C)(C)C(C)CC2(C)C (stereo not given),25.4 µM (active),–
Nc1ccc(-c2ccc(N)c(N)c2)cc1N,–,inactive
c1cc(OCC2CO2)ccc1Cc1ccc(OCC2CO2)cc1 (stereo not given),–,inactive
C=CC(=O)OCCCCOC(=O)C=C,–,inactive
c1ccc2c(c1)CCCC2,–,inactive
CCOC(=O)C1OC1(C)c1ccccc1 (stereo not given),–,inactive
[Cl][Sb]([Cl])[Cl],–,inactive
COc1ncc(F)c2nc(S(=O)(=O)Nc3c(F)cccc3F)nn12,–,inactive
CC(C)[C@@H](C(=O)O[C@@H](C#N)c1cccc(Oc2ccccc2)c1)c1ccc(Cl)cc1,–,inactive
C[C@]12CC[C@H]3[C@@H](CC[C@@]45O[C@@H]4C(O)=C(C#N)C[C@]35C)[C@@H]1CC[C@@H]2O,–,inactive
O=[N+]([O-])c1cc([N+](=O)[O-])c2ccccc2c1,–,inactive
O=C(O)C(Br)Br,–,inactive
C=CC(=O)OCCO,164 µM (active),–
CCCCCCCCCCCCCCCC[N+](C)(C)C,–,inactive
